Screening results from PubChem.
Pf growth 96h = Primary qHTS for delayed death inhibitors of the malarial parasite plastid, 96 hour incubation; P. falciparum luciferase reporter growth, 96 h; Potency, µM (series often up to 28.7 µM), hits mostly inhibitors; 320,000 tested, 6.9% active
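96 h incubation, 37 C, 5% CO2, of luciferase-reporter P. falciparum-infected RBCs (2% hematocrit, 0.05% parasitemia final) with test compounds; endpoint luminescence.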
Marburg entry inh = qHTS for inhibitors of binding or entry into cells for Marburg Virus; Marburg virus pseudotyped entry inhibition, cell reporter; Potency, µM (series often up to 37.8 µM), hits mostly inhibitors; 300,000 tested, 1.8% active; AID 540276, 2011; calls by dose curve; tested in HEK293 cells
LASV entry inh = qHTS for Inhibitors of binding or entry into cells for Lassa Virus | 300,000 tested, 1.2% active | Lassa virus pseudotype entry inhibition, cell reporter | AID 540256, 2011 | Potency, µM (highest dose often 37.9 µM), hits mostly inhibitors; calls by dose curve; tested in HEK293 cells; further: nearly all actives have a fitted effect of over 50% in size
Pf growth 48h = Primary qHTS for delayed death inhibitors of the malarial parasite plastid, 48 hour incubation; Potency, µM (doses to about 28.7 µM), usual class: inhibitors; P. falciparum luciferase growth in erythrocytes, 48 h; 310,000 tested, 5.9% active
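In quantitative HTS format, infected erythrocytes bearing luciferase-reporter parasites were treated for a single generation at 37 C. Luminescence after adding detection reagent served as the growth measure.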
Shiga toxin inh = A qHTS for Small Molecule Inhibitors of Shiga Toxin | Vero cells, Shiga toxin protein synthesis inhibition reporter | inhibition, % at 38.7 µM | 290,000 tested, 9.2% active; in the data active means inhibition mostly above about 28%, no sharp cut-off; inactive means mostly below about 43%
CHX counter = Cycloheximide Counterscreen for Small Molecule Inhibitors of Shiga Toxin; cell reporter, cycloheximide protein synthesis inhibition counterscreen; max response, %; 300,000 tested, 12% active; in the data active means max response mostly above about 13%, no sharp cut-off; inactive means mostly below about 14%; further: read at 38.3 µM for the half of the compounds with a filed dose
A number is an active result; - = inactive; ? = inconclusive; . = not tested or not shown; + = active, no number; ! = not confirmed by another sample; [ ] = another dose, or the depositor's remark. An excerpt weighted towards active compounds, which were near 19% of everything screened. Unless noted, the call rests on the fitted dose curve; in most records, active means well fitted inhibition curve with a large enough effect; inconclusive means small, poorly fitted or top-dose-only effect, or another doubt; inactive means no such curve, though single readings can be large or run the other way.

SMILES	Pf growth 96h	Marburg entry inh	LASV entry inh	Pf growth 48h	Shiga toxin inh	CHX counter
O=C(Nc1nc(-c2ccncc2)cs1)c1ccc(S(=O)(=O)N2CCOCC2)cc1	?	-	?	?	-	-
Fc1ccc(COc2ccccc2CNc2nn[nH]n2)cc1	-[1.15 µM]	-	-	-	-	-
CCN1CCN(C(=S)Nc2ccsc2C(=O)OC)CC1	?	?	-	-	-	-
COC(=O)C1=C(c2ccc(F)cc2OCc2ccccc2)C[C@@H]2CC[C@H]1N2C(=O)NCc1ccc([N+](=O)[O-])cc1	?	.	.	12µM	.	.
COc1ccc(S(=O)(=O)n2nc(-n3c(C)ccc3C)c3c(F)cccc32)cc1OC	?	8.91µM	?	5.86µM	-	-
CC(=O)c1sc(-c2ccc(Cl)cc2)cc1N	?	.	.	-	35	27
CCn1cnc2sc(-c3ccccc3)cc2c1=O	.	?	?	-	112	29
CC1(C)CC(=O)c2cc(C(=O)NC3CCSC3=O)c(=O)n(-c3ccc(Cl)cc3)c2C1 (stereo not drawn)	-	?	-	-	-	-
O=C(O)C1C2C=CC(C2)C1C(=O)Nc1ccc2c(c1)OCCO2 (stereo not drawn)	.	-	-	-	113	80
CCCC[C@@H]1C[C@H]1[C@@H](NC(=O)c1ccccc1)c1ccccc1C(F)(F)F	?	-	-	?	-	-
COc1ccc(NC(=O)N2CCCC(C(=O)NCCc3ccccc3)C2)cc1 (stereo not drawn)	-	-	?	-	65	34
COc1ccc(CN(C(=O)COc2ccc(C)c(C)c2)C2CCS(=O)(=O)C2)cc1OC (stereo not drawn)	?	.	.	-	-	-
O=C(/C=C/c1ccccc1Cl)N1CCCN(C(=O)/C=C/c2ccccc2Cl)CC1	-	-	-	-	-	-
O=C(Nc1ccc2c(c1)OCCO2)C1CC1c1ccccc1 (stereo not drawn)	-	?	-	-	93.8	65.1
O=C(C1CCCN(Cc2ccccc2)C1)N1CCCCC1 (stereo not drawn)	?	-	-	.	-	-
COC(=O)c1cc(=O)n(Cc2ccc3c(c2)OCO3)c(=Nc2ccc(F)c(Cl)c2)s1	?	-	.	.	-	-
CCOc1ccc(NC(=O)COc2ccc3c(c2)OCO3)cc1	-	-	-	-	-	-
O=C(O)c1cccnc1SCCc1ccccc1	?	?	?	-	41	42
O=[N+]([O-])c1ccc2c(c1)C(O)n1ncnc1S2 (stereo not drawn)	?	-	.	-	-	-
Cc1ccc(-n2ncc3c(NC4CCCCCC4)ncnc32)cc1	.	.	-	.	.	.
CSc1nc(N)nc(SCC(=O)Nc2cccc(F)c2)c1C#N	-	?	?	?	77	-
Cc1ccc(NC(=O)Cn2c(O)c(N=NC(=O)c3ccncc3)c3ccccc32)cc1	-	?	-	-	-	-
Cc1ccc(C(=O)NCc2ccco2)c(C)c1	12µM	-	-	-	-	-
CCN1C(=O)c2ccc(C(=O)NCc3ccccc3)cc2C1=O	-	-	-	-	-	-
COC(=O)C(Cc1c[nH]c2ccccc12)NC(=O)c1cccs1 (stereo not drawn)	-	.	.	-	-	-
SMILES	Pf growth 96h	Marburg entry inh	LASV entry inh	Pf growth 48h	Shiga toxin inh	CHX counter
CC(C)COc1ccc(C(=O)Nc2scc(-c3ccc(Cl)cc3Cl)c2C(N)=O)cc1	?	?	-	3.3µM	-	-
CCCCn1c(N)c(N(CCOC)C(=O)c2cc(-c3ccco3)nc3ccccc23)c(=O)[nH]c1=O	-	-	-	-	.	.
Cn1cccc1-c1nc2ccc(NC(=O)c3ccccc3)cc2[nH]1	-	-	-	-	35.8	20.2
COCCCN1C(=O)c2ccc(C(=O)Nc3cccc(OC)c3)cc2C1=O	-	-	-	-	53	37
O=C(O)c1cc(NC(=O)c2ccc3c(c2)C(=O)N(Cc2cccnc2)C3=O)cc(C(=O)O)c1	-	-	-	-	-	-
COc1ccc(-n2ncc3c(N(C)C4CCCCC4)ncnc32)cc1	-	.	.	-	73.7	44.7
Cc1cc(C)c2c(c1)NC(c1cc3c(cc1Br)OCO3)C1CC=CC21 (stereo not drawn)	-	?	?	13µM	-	-
O=C(Nc1oc2ccccc2c(=O)c1-c1ccc(Cl)cc1)c1ccco1	-	.	.	-	-	22
Cc1cc(C)n(Cc2ccc(NC(=O)c3ccc(COc4ccccc4Br)cc3)cc2)n1	?	?	?	?	-	-
COc1ccc2nc3oc(C(=O)N4CCC5(CC4)OCCO5)cc3cc2c1	-	.	.	?	-	-
O=c1[nH]c(/C=C\c2cccc(Cl)c2)nc(O)c1[N+](=O)[O-]	?	.	.	?	-	-
CCC(=O)c1ccc(OCc2ccccc2)c(OC)c1	?	?	?	-	88	43
COc1cnc(-c2ccccn2)nc1Sc1c(Cl)cccc1Cl	2.1µM	?	?	1.7µM	-	-
CCCC(=O)Nc1ccc(C(=O)NCc2ccccn2)cc1	-[5.75 µM]	-	-	-[5.75 µM]	-	-
O=C(N/N=C/c1ccc(OC(F)F)cc1OC(F)F)NC1CCCCC1	?	-	11µM	10µM	-	-
O=C(NCCc1ccccc1)C1c2ccccc2C(=O)N1Cc1cccs1 (stereo not drawn)	?	-	-	-	-	-
O=C(N/N=C1\SCC(=O)N1CCc1ccccc1)c1cccs1	-	-	-	-	-	-
COC(=O)C1=C(c2ccc(F)cc2OCc2ccccc2)C[C@@H]2CC[C@H]1N2C(=O)N1CCOCC1	?	.	.	6.57µM	.	.
Cc1ccc(SC(C)c2nc(-c3ccccc3)no2)cc1 (stereo not drawn)	-	-	-	-	-	23
COc1ccc(NC(=O)C2CCCN(C(=O)Nc3cccc(OC)c3)C2)cc1 (stereo not drawn)	?	-	-	-	-	-
Cn1c(=O)[nH]c(=O)c2c1nc(CN1CCN(c3cccc(Cl)c3)CC1)n2CCCc1ccccc1	-	-	.	9.3µM	-	-
O=C1CC(c2c(F)cccc2Cl)c2c(ccc3ccccc23)N1 (stereo not drawn)	.	?	-	.	.	.
CCCn1nc(C(=O)OCC(=O)Nc2cccc(OC)c2)c2ccccc2c1=O	-	-	-	-	-	-
CN(Cc1nccn1C)C(=O)c1cc(COc2ccc3ncccc3c2)on1	-	?	-	-	-	-
Fc1ccc(/C=N/N2CCCCC2)c(F)c1	-	.	.	-	-	-
SMILES	Pf growth 96h	Marburg entry inh	LASV entry inh	Pf growth 48h	Shiga toxin inh	CHX counter
COc1ccc(NC(=O)N2CCCCCC2)cc1	?	?	-	-	50	21
CC(=O)N1c2ccc(S(=O)(=O)N3CCC(C(=O)N4CCCCC4)CC3)cc2CC1C (stereo not drawn)	?	.	.	?	-	-
COc1ccc(-c2ccc(CO)o2)cc1N	-	-	-	-	55.2	30.6
COCC(C)n1c(C)cc(C(=O)Cn2c(=O)oc3ccccc32)c1C (stereo not drawn)	-	-	-	-	-	-
COc1ccc(Oc2nc(-c3ccccn3)ncc2OC)cc1	?	-	?	-	-	-
O=C(O)c1cccnc1Sc1ccccc1Cl	-	.	.	-	-	-
Cc1cc(NC(=O)c2cnn3cccnc23)no1	.	-	-	-	141	54
